# NALP1 inh: NALP1 inflammasome inhibitors in reconstituted yeast, colorimetric, S. cerevisiae, triplicate retest; S. cerevisiae NALP1/ASC/caspase-1 growth, X-gal OD620, 72 h; inhibition, % at 10 µM; 280,000 compounds, 0.61% hits; AID 2071, 2009; in the data active = inhibition mostly above about 24%, no sharp cut-off; inactive = mostly below about 32%
# HTR5A inv ctr: HTR5A inverse agonists in luminescence cell assay, primary screen, counter-screen for OPRM1-OPRD1 heterodimer inverse agonist project, full-deck HTS. 5-hydroxytryptamine receptor 5A (Homo sapiens), P47898. HTR5A cell line, inverse agonism. inhibition, % at 9.3 µM. 340,000 compounds, 0.083% hits; in the data active = inhibition mostly above about 23%, no sharp cut-off; inactive = mostly below about 18%;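 note: 0% = cells with DMSO and 100% = no-cell wells with DMSO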
# Target sequence (P47898 whole entry, looked up): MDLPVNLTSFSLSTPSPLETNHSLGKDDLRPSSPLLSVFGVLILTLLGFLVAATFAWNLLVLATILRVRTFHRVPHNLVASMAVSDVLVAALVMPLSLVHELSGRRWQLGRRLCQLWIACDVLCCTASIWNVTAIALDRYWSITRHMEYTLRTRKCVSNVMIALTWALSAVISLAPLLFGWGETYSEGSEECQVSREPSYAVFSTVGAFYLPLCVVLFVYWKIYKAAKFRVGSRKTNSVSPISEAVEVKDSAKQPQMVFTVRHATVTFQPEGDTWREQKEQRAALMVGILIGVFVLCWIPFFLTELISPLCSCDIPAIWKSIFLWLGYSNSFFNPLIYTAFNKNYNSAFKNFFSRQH
# MOR-DOR ag: agonists of OPRM1-OPRD1 heterodimerization, primary screen, cell-based, luminescence; Mu-type opioid receptor (Homo sapiens) + Delta-type opioid receptor (Homo sapiens), …; AID 504326, 2011; cells; 340,000 compounds, 0.3% hits; activation, % at 9.3 µM; in the data active = activation above about 18%;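 note: 0% = vehicle-treated cells and 100% = reference agonist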
# HTR5A ag ctr: HTR5A agonists in luminescence cell assay, primary screen, counter-screen for OPRM1-OPRD1 heterodimer agonist project, full-deck HTS; 5-hydroxytryptamine receptor 5A (Homo sapiens), P47898; cell-based; activation, % at 9.3 µM; 340,000 compounds, 0.61% hits; AID 504692, 2011; in the data active = activation mostly above about 9.5%, no sharp cut-off; inactive = mostly below about 7.6%;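 note: 0% = cells with vehicle only and 100% = reference agonist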
# OPRM1-OPRD1 inv: inverse agonists of MOR-DOR heterodimerization, primary screen, cell-based, luminescence | 340,000 compounds, 0.21% hits | cell-based MOR-DOR heterodimer luminescence, inverse agonism | Mu-type opioid receptor (Homo sapiens) + Delta-type opioid receptor (Homo sapiens), … | inhibition, % at 9.3 µM; in the data active = inhibition above about 22%, passing the limit was not always enough;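 note: 0% = cells with DMSO and 100% = wells without cells with DMSO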
# PolyA inhibitor: polyadenylation inhibitors in yeast reporter cells, primary screen, luminescence, S. cerevisiae; 300,000 compounds, 0.02% hits; S. cerevisiae SKY197-pL101 polyadenylation reporter, beta-gal luminescence; efflux-impaired pdr1/pdr3 knockout yeast; score 100 = 6 SD above DMSO; activity score, % at 12 µM;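 active = lowest replicate activity score at least 50, where 100 means six control SD above control mean; inconclusive = lowest score under 50 but half or more replicates reach 50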;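 note: yeast exposed to compound for 9 h at 30 °C; higher score means more reporter readthrough which indicates perturbed polyadenylation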
# Active calls of the source: *; ? = inconclusive; / = not tested or not shown. Rows were chosen to be rich in hits. Some 1.6% of all compounds tested hit in one or more screens of this group.
SMILES,NALP1 inh,HTR5A inv ctr,MOR-DOR ag,HTR5A ag ctr,OPRM1-OPRD1 inv,PolyA inhibitor
O=C(COc1ccc(Cl)cc1Cl)NNC(=S)Nc1ccc(F)cc1,10,-17,-1,-2,4,-29
Nn1c(-c2ccccc2)cc(-c2ccccc2)cc1=O,/,-10,-3,12,15,4
CC(=NCCN1CCN(C(=S)Nc2ccccc2)CC1)C1=C(O)CC(C)(C)CC1=O,4,-12,-1,-4,6,9
Cc1cccc2sc(N(CCCN(C)C)C(=O)c3sc4ccccc4c3Cl)nc12,54*,-6,2,0,-11,/
S=C(NCc1ccccc1)NC1CCSc2ccccc21 (stereo unspecified),27*,-14,3,-2,-16,0
O=C(CCN1C(=O)C2CC=C(Cl)CC2C1=O)NC1CCCCC1 (stereo unspecified),42*,13,-1,3,7,-8
C[C@]1(CO)CCC[C@@]2(C)C1CC[C@@H](CO)[C@@H]2CCc1ccoc1 (stereo partly specified),27,-38,0,9.8*,-1,-2
COc1cccc(NC(=O)C23CCC(C)(C(=O)O2)C3(C)C)c1 (stereo unspecified),39*,-34,-3,1,17,9
Fc1cc(F)c(C2SCCN2C(=S)Nc2cccc(C(F)(F)F)c2)c(F)c1 (stereo unspecified),37*,-25,10,-2,-49,-14
O=C(CSc1nc2ccc(NC(=O)CSc3nnnn3Cc3ccccc3)cc2s1)Nc1ccccc1,13,-32,4,14*,-23,10
COc1ccc(NC(C)(C)c2nnnn2-c2c(C)cccc2C)cc1,4,6,1,-2,-7,-6
CCC(=O)OCCNc1cc(SCCC(=O)OC)c2nonc2c1[N+](=O)[O-],26,7,0,-2,2,-7
CCN(CC)c1ccc(NC(=O)COC(=O)c2cccs2)cc1,36*,8,0,-1,-2,10
CCOC(=O)c1[nH]c2ccccc2c1NC(=O)c1ccc2c(c1)OCO2,40*,3,-1,-1,4,0
O=C(CN1c2ccccc2Sc2ccccc21)N/N=C/c1ccc(Cl)cc1Cl,/,-15,0,4,3,-4
O=C(NNC(=O)c1cccc2ccccc12)c1ccc(-c2ccccc2)cc1,23,-52,6,13*,-33,-25
COc1ccc(-c2csc(-c3ccccc3)n2)c(OC)c1,9,-11,-2,1,8,-12
Cc1ccc(CCNC(=O)CCc2nc3ccccc3[nH]2)cc1,-15,0,-3,4,15,1
Cc1ccc2oc(=O)c3cc(C(=O)NCCCN4C(C)CCCC4C)sc3c2c1 (stereo unspecified),8,25,-2,-6,10,-7
CC(C)N(C(=S)Nc1cc(S(=O)(=O)N2CCOCC2)ccc1Cl)c1ccccc1,59*,16,-3,4,17,-9
Cc1ccc(Cl)cc1N1CCN(C(=O)c2noc(C)c2[N+](=O)[O-])CC1,21,-37,15,10*,-75,-9
CC(C)(C)NC(=O)CC1C[C@H](C(=O)N2CCOCC2)[C@@]2(CCC3CCCC3)c3[nH]c4ccccc4c3CCN2C1=O (stereo partly specified),/,-29,2,8.6*,-9,/
COc1ccc(CCN2CC(C(=O)N3CCCCCC3)CCC2=O)cc1 (stereo unspecified),15,6,-2,-2,13,4
Nc1nonc1C(=O)N/N=C/c1ccncc1,8,-27,0,11*,-2,16
Cc1ccc(CN(C)C(=O)c2c(C)nn(-c3ccccc3)c2C)cc1,8,-4,1,6,-10,-3
SMILES,NALP1 inh,HTR5A inv ctr,MOR-DOR ag,HTR5A ag ctr,OPRM1-OPRD1 inv,PolyA inhibitor
COc1cc(-n2c(=O)c3ccccc3n(CC(=O)c3ccc(F)cc3)c2=O)cc(OC)c1OC,-1,-7,-2,2,12,14
CCn1c(SCC(=O)Nc2cc(C)on2)nnc1-c1ccco1,39*,15,0,1,3,8
CN(C)C1=NC[C@H](Cc2ccccc2)N1CC1CCCCCC1,/,0,-3,-2,16,/
CSCCC(NC(=O)c1ccccc1C)C(=O)O (stereo unspecified),-10,8,-1,4,4,5
CC(OC(=O)C1CC(=O)N(Cc2ccco2)C1)C(=O)Nc1ccccc1[N+](=O)[O-] (stereo unspecified),/,26,-1,1,5,/
NC(=O)c1ccccc1OCC(=O)c1ccc(Cl)cc1,2,-8,-1,3,4,12
O=C(O/N=C1/CCCc2occc21)c1ccc(F)cc1,6,1,-1,0,6,-6
Clc1ccccc1CSc1cc2c(nn1)-c1ccccc1CC2,7,-1,2,-4,-11,-2
CCOC(=O)C1=C(C)Nc2nnnn2C1c1c[nH]c2ccccc12 (stereo unspecified),46*,/,/,/,/,10
COc1ccc(NC(=O)[C@H](C)NC(=O)C2CCN(S(=O)(=O)c3ccc(OC)cc3)CC2)cc1,4,15,-2,-2,11,?
CCOC(=O)c1nc2ccccc2c(=O)[nH]1,43*,-11,-3,4,15,6
O=C(N[C@@H](Cc1ccccc1)C(=O)NC1CCCCCC1)c1ccco1,41*,0,0,-6,0,-1
O=C(CCc1ccccc1)NC(NC(=S)Nc1ccc(Cl)cc1)C(Cl)(Cl)Cl (stereo unspecified),-9,-11,17,12*,-94,-1
O=C(Nc1ccc(OC(=O)c2ccco2)cc1)c1ccco1,-1,-19,-1,5,6,3
Cc1nc(-c2ccccc2)nc(Cl)c1Cl,33*,10,-1,-4,4,-5
C[C@H]1CCC(=O)N([C@H](CN=[N+]=[N-])Cc2ccccc2)CC1,12,-1,-2,2,9,-21
Cc1c(Br)cccc1NC(=O)c1sccc1-n1cccc1,44*,-9,3,-2,-17,-12
CCn1nnc(NC(=O)c2ccc([N+](=O)[O-])o2)n1,8,1,3,0,-17,-11
CCn1c(C)nc2cc(C(=O)N/N=C/c3ccc(O)c(O)c3O)ccc21,-7,-32,8,13*,-49,14
